Assay outcomes (PubChem)
Compounds with a hit are over-represented: about 20% of the library has one in this group of screens.
HCMV inh = qHTS Assay for inhibitors of the human cytomegalovirus (HCMV) | HFF cells, HCMV-luciferase reporter, 72 h; active compounds read low | activity change, negative = inhibition, % at 57.5 µM | 410,000 tested, 4.5% active; in the data active = activity change below about -60%; inconclusive = no clear call, values can overlap the other calls; inactive = above about -39%
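After 16 h attachment at 37C, HFF cells received test compound and HCMV-luciferase (1 PFU/cell); reporter luminescence read 72 h later, data normalized against buffer-only and known inhibitor Salinomycin.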
Shiga inhibitor = A qHTS for Small Molecule Inhibitors of Shiga Toxin | inhibition, % at 38.7 µM | AID 2315, 2010 | Vero cells, Shiga toxin protein synthesis inhibition reporter | 290,000 tested, 9.2% active; in the data active = inhibition mostly above about 28%, no sharp cut-off; inactive = mostly below about 43%
Pf growth 96h = Primary qHTS for delayed death inhibitors of the malarial parasite plastid, 96 hour incubation; P. falciparum luciferase reporter growth, 96 h; Potency, µM (titrated, usually from 28.7 µM), actives largely listed as inhibitors; 320,000 tested, 6.9% active
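Parasite growth measured via integrated firefly luciferase reporter in P. falciparum. Infected erythrocytes at 2% hematocrit, 0.05% parasitemia final were treated 96 hours at 37 C under 5% CO2, and luminescence was read.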
Pf growth 48h = Primary qHTS for delayed death inhibitors of the malarial parasite plastid, 48 hour incubation | P. falciparum luciferase growth in erythrocytes, 48 h | 310,000 tested, 5.9% active | Potency, µM (highest dose often 28.7 µM), hits mostly inhibitors
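Cell-based growth assay: transgenic P. falciparum expressing firefly luciferase, cultured in red cells within RPMI 1640 containing 0.5% w/v Albumax, 24 mM bicarbonate and gentamycin. A drop in luciferase activity indicates inhibition.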
Cycloheximide cs = Cycloheximide Counterscreen for Small Molecule Inhibitors of Shiga Toxin; cell reporter, cycloheximide protein synthesis inhibition counterscreen; max response, %; 300,000 tested, 12% active; in the data active = max response mostly above about 13%, no sharp cut-off; inactive = mostly below about 14%; note: read at 38.3 µM for the half of the compounds with a filed dose
Hits are given with their value; - = inactive; ? = inconclusive; . = no result given; + = active, no number; [ ] = dose if it differs, or a comment. Unless noted, calls come from the whole dose curve; as a rule, active = well fitted inhibition curve with a large enough effect; inconclusive = small, poorly fitted or top-dose-only effect, or another doubt; inactive = no such curve, though single readings can be large or run the other way.

SMILES	HCMV inh	Shiga inhibitor	Pf growth 96h	Pf growth 48h	Cycloheximide cs
CCCCOC(=O)c1ccc(OC(=O)N2CCOCC2)cc1	-	-	-	-	28.9
CCCOc1ccccc1C1CC(=O)Nc2cc3c(cc21)OCCO3 (stereo unspecified)	.	-	-	?	-
CCCCN(C)CCNC(=O)c1cc2c(-c3cccc(OC)c3)nn(C)c2s1	-	-	-	1.47µM	-
Cc1ccc(NC(=O)CCN2C(=O)C3CCCCC3C2=O)c(O)c1 (stereo unspecified)	-	.	-	-	.
COc1ccc(-c2csc(NC(=O)C3=COCCO3)n2)cc1OC	-	.	-	-	.
CCOc1ccc(-n2c(Cc3cc(=O)[nH]c(=O)[nH]3)nnc2SCc2cccnc2)cc1	?	-	13µM	.	-
COc1ccccc1C1CC(=O)Nc2cc(C)c(C)cc21 (stereo unspecified)	-	.	13.1µM	-	-
Cc1ccc(S(=O)(=O)NCc2nc(-c3ccccc3)no2)cc1	-	-	-	-	-
CN(Cc1nc2ccccc2n1C)S(C)(=O)=O	-	-	-	-	-
COC(=O)C1=C(CN2CCCc3ccccc32)NC(=O)NC1c1ccc(F)cc1 (stereo unspecified)	-80.8	101.4	-	-	-
COCCCN1C(=O)C(=O)/C(=C(/O)c2ccc(C)cc2)C1/C=C/c1ccccc1 (stereo unspecified)	-	-	-	-	-
COc1ccc(C(C)=O)cc1COC(=O)c1cccnc1SC	-	-	-	-	-
CC(=O)Nc1ccc(NC(=O)Cc2sc(C)nc2-c2ccc(C)cc2)cc1	-	-	?	-	-
CCCCc1ccc(NC(=S)NCCc2ccc(S(N)(=O)=O)cc2)cc1	-	-	-	-	-
CCOC(=O)c1ccc(NC(=O)COC(=O)Cc2csc(-c3ccccc3)n2)cc1	-	-	-	-	-
COc1cccc(-c2cnc(C(O)c3cccc(C)c3C)[nH]2)c1 (stereo unspecified)	-	.	.	.	.
CNC(=O)c1sc(-c2ccc(Cl)cc2)nc1C	-	112	-	-	53
COC(=O)/C(=C\c1ccc2c(c1)c1ccccc1n2C)NC(=O)c1ccccc1	?	-	1.17µM	?	-
Cc1ccc(C(=O)Oc2oc(-c3ccco3)nc2C=Nc2ccc(Cl)cc2)cc1	-	99	-	-	36
CCN(CC)S(=O)(=O)c1ccc(NC(=O)c2ccccn2)cc1	-	96	-	-	30
Cc1ccc(NC(=O)Cc2coc3c(C)c(C)ccc23)c(C)c1	-	.	.	.	.
Cc1occc1C(=O)NNC(=S)Nc1ccccc1C(F)(F)F	-	56	?	-	26
Cc1occc1C(=O)Nc1ccccc1NC(=O)c1ccoc1C	-	.	.	.	.
CC(C)C(=O)NCc1cc(-c2ccccc2)no1	-	-	5.22µM	-[5.75 µM]	-
CC(C)N(Cc1ccccc1)C(=O)COC(=O)c1ccc2c(c1)OCCO2	-	-	.	.	-
SMILES	HCMV inh	Shiga inhibitor	Pf growth 96h	Pf growth 48h	Cycloheximide cs
Cc1ccc(O)c(NC(=O)c2cc(-c3ccccc3)on2)c1	-	.	-	?	66.3
CN(C)S(=O)(=O)c1ccc(NC(=O)c2ccccn2)cc1	-	112	-	-	34
N#Cc1c(/N=C/N2CCOCC2)sc2c1CCCCC2	-	106.7	?	-	-
CCN(CC)C(=O)CC(c1cc(OC)c(OC)c(OC)c1)c1c(OC)cc(OC)c2ccc(=O)oc12 (stereo unspecified)	-	-	11.7µM	11.7µM	-
Cn1c(CNc2ccc(F)cc2)nc2ccccc21	-	71	-	-	34
CCN(CC)CCOc1nnc(-c2ccc(OC)cc2)c2ccccc12	-72	-	-	-	-
CCN(CC(=O)Nc1ccc(NC(C)=O)cc1)C(=O)/C=C/c1ccc2c(c1)OCO2	-	.	-	-	.
O=C(NCc1cccc(Cl)c1)C1CCCN(c2nn3cc(-c4ccc(F)cc4)nc3s2)C1 (stereo unspecified)	+	.	.	.	.
CCOc1ccc(-c2nnn(CC(=O)NCc3ccc(OC)cc3)n2)cc1OCC	-	-	-	-	-
CN1C(=O)COc2c(C(=O)NC3CN4CCC3CC4)cc(Cl)cc21 (stereo unspecified)	.	-	4.78µM	-	-
COc1ccc(-c2csc(/C(C#N)=C\c3ccc(O)c([N+](=O)[O-])c3)n2)cc1OC	-	-	?	8.3µM	-
O=C(CCc1ccccc1)NNC(=O)c1ccccn1	-75.5	-	?	-	-
O=C(Cc1ccccc1)Nc1nccs1	-	-	-	-	-
